Experimental data: PubChem BioAssay (NCI)
This is part of a sample that, as a whole, favours compounds with a hit. Of some 83,000 tested, about 20% had one in any assay.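 Note: values are percent growth. 100 is the growth of untreated cells, values between 100 and 0 indicate rising inhibition; between -100 and 0 indicates cell death.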 Calls of active or inactive are those of the source.

test system: OVCAR-4 ovarian; test: NCI-60 one-dose screen, 48 h (100 = growth as untreated, 0 = no growth, -100 = all killed); settings: 10 µM unless noted
Method: Growth inhibition of the OVCAR-4 human tumor cell line is measured as a screen for anti-cancer activity. Cells are grown in 96 well plates and exposed to the test compound for 48 hours. Compounds are tested at a single concentration, which is 10^-5 M for most compounds. The reported endpoint is percent growth (GI% or GIPRCNT), where numbers from 0 - 100% represent growth inhibition, and numbers from -100% - 0 represent cell death. For example, a value of 40 represents 60% growth inhibition. A value of 0 means no net growth occurred over the course of the experiment. A value of -40 indicates 40% of cells at the beginning of the experiment died by the end of the experiment. A value of -100 means all cells are dead at the end of the experiment.
NCI-60 Human Tumor Cell Lines Screen was performed using the standard one-dose NCI protocol, which is described in more detail at https://dtp.cancer.gov/discovery_development/nci-60/default.htm.
Compounds with GIPRCNT values below 10 were considered active. Activity score was based on GIPRCNT using the following formula: […]
Score is 0 for GIPRCNT values of 100 or above, 50 for GIPRCNT values of 0, and 100 for GIPRCNT values of -100.

Row | SMILES | growth
1 | O=C(CN1C(=O)S/C(=C\C(Cl)=C\c2ccccc2)C1=O)NC1CCS(=O)(=O)C1 (stereo not given) | 78.7% (inactive)
2 | CCn1cc(C(=O)N/N=C/c2ccccc2)c(=O)c2cc(F)c(N3CCNC(C)C3)c(F)c21 (stereo not given) | 70.7% (inactive)
3 | COc1ccc(C2[C@@H](c3ccccc3)C(=O)N2c2cc(OC)c(OC)c(OC)c2)cc1F (stereo not given in full) | 59% (inactive)
4 | CCOC(=O)c1c(NC(=O)c2ccccc2)sc2c3c(ccc12)OCN(C)C3 | 61.8% (inactive)
5 | O=CN1N=C(c2cccc(Nc3ccnc4cc(Cl)ccc34)c2)CC1c1ccc(Cl)cc1 (stereo not given) | 57.5% (inactive)
6 | Cn1c(C#N)ccc1-c1ccc(F)c(NC(=O)c2ccc(F)cc2)c1 | 85% (inactive)
7 | COc1cc2c(c(OC)c1OC)C(=O)CC(c1cccc(C(=O)Nc3ccccc3Br)c1)O2 (stereo not given) | 70.6% (inactive)
8 | Cc1ccc(S(=O)(=O)OCC#CCOS(=O)(=O)c2ccc(C)cc2)cc1 | 73.4% (inactive)
9 | CCN1C(=O)N(CC)C2C1NN=c1s/c(=C\c3ccc(OC)cc3)c(=O)n12 (stereo not given) | 46.3% (inactive)
10 | Cc1ccc(S(=O)(=O)OC[C@]23CCC(C)(C)C[C@H]2C2=CC[C@@H]4[C@@]5(C)CCCNC(C)(C)[C@@H]5CC[C@@]4(C)[C@]2(C)CC3)cc1 | 23.3% (inactive)
11 | FC(F)(F)c1[nH]ncc1-c1nc2ccc3[nH]ncc3c2c2c1CCCC2 | 45.8% (inactive)
12 | COc1ccc(/C=C/C(c2cc(OC)c(OC)c(OC)c2)n2cncn2)cc1O (stereo not given) | 83.5% (inactive)
13 | Cc1nc2ccccc2c(/C=C/c2ccc(F)cc2)c1C(=O)/C=C/c1ccccc1 | 36.4% (inactive)
14 | COc1ccc(/C=C2\CN(C(=O)C(Cl)Cl)C/C(=C\c3ccc(OC)c(OC)c3)C2=O)cc1OC | 19.8% (inactive)
15 | COc1ccc(/C=C2\c3cc(OC)c(OC)c(OC)c3CC[C@@H]2O)cc1F | 57% (inactive)
16 | Cc1cccc(N2C(=O)/C(=C/C(Cl)=C/c3ccc([N+](=O)[O-])cc3)SC2=S)c1C | 19.8% (inactive)
17 | COc1ccc(N/N=C/c2cn(-c3ccc(C(=O)O)cc3)nc2-c2cc3ccccc3oc2=O)cc1 | 79% (inactive)
18 | COC12C=C/C(=C(/C(=O)OCc3csc(SC)n3)C(=O)CCCCCCCCC3(OC)C=C/C(=C(/C(=O)OCc4cnc(SC)s4)C(=O)CCCCCCCC1)O3)O2 (stereo not given) | 38.8% (inactive)
19 | Fc1ccc(/C=C/[C@@H]2C[C@@H](F)CCO2)cc1 | 119% (inactive)
20 | CC(=O)c1ccc(-n2cc(CN3CCN(c4cc5c(cc4F)c(=O)c(C(=O)O)cn5C4CC4)CC3)nn2)cc1 | 102% (inactive)

Row | SMILES | growth
21 | CC1=Nc2cnc(Nc3ccc(N4CCCCC4)cc3)nc2Nc2ccccc21 | 52.2% (inactive)
22 | COCCn1cc(-c2nc(-c3c[nH]c4ncccc34)cs2)c2ccccc21 | 15.2% (inactive)
23 | N#CSc1c[nH]c2ccc(/C=C/C(=O)/C=C(O)/C=C/c3ccc4[nH]cc(SC#N)c4c3)cc12 | 18.6% (inactive)
24 | CCOC(=O)c1cnn(CC(C)O)c1NC(=O)NCc1cccc(F)c1 (stereo not given) | 122% (inactive)
25 | COc1ccc(C/C(C)=C(\c2ccc(Cl)cc2)c2ccc(OCCCN(C)C)cc2)cc1 | 92.9% (inactive)
26 | CC(O)CNC(Cc1ccccc1)c1ccc2c(c1)OCO2 (stereo not given) | 102% (inactive)
27 | Cc1cccc(NC(=O)N/C(N)=N/c2nc3ccccc3s2)c1 | 56.9% (inactive)
28 | CCOC(=O)C/C(=N\Nc1cc(=O)[nH]c2ccc(C)cc12)C(=O)OCC | 106% (inactive)
29 | CCCCCCCCCCOC(=O)c1nn(C(C)=O)c2cc(C)c(C)cc12 | 0.466% (active)
30 | O=C1/C(=C/c2ccccn2)SC(=S)N1N1CCOCC1 | 107% (inactive)
31 | C(=C(\C1=NCCN1)n1ccc2ccccc21)/c1ccccc1 | 103% (inactive)
32 | COc1ccc(/C=N/Nc2c3ccccc3nc3ccccc23)cc1 | 81.7% (inactive)
33 | COc1cc(N2C(=O)[C@H](Cl)C2c2ccc(SC)cc2)cc(OC)c1OC (stereo not given in full) | 48% (inactive)
34 | O=C(Nc1cc(Cl)cc(Cl)c1)Oc1c(Cl)c(Cl)c(Cl)c(Cl)c1Cl | 82.4% (inactive)
35 | Clc1cccc(C2Cc3cnccc3-c3[nH]c4ccncc4c32)c1 (stereo not given) | 36.2% (inactive)
36 | OC1CSSC1Cn1cnc2c(Nc3ccc(OCc4cccc(F)c4)c(Cl)c3)ncnc21 (stereo not given) | 4.03% (active)
37 | CC1(C)N=C(N)N=C(N)N1c1cc(Cl)ccc1Cl | 96.4% (inactive)
38 | O=C(Nc1cc(Cl)ccc1O)c1ccccc1Nc1ccnc(C(F)(F)F)c1 | 19.8% (inactive)
39 | Cc1c(C(C)(C)O)cn2ncnc(Oc3ccc(NC(=O)Nc4ccc(Cl)c(C(F)(F)F)c4)c(F)c3)c12 | 37.5% (inactive)
40 | COc1ccc2cc(-c3nc4ccc(C)cn4c3NCc3ccco3)c(=O)[nH]c2c1 | 69.3% (inactive)
